Measurements as given in the supplement of paper PMC10849652.
Targets with a hit are over-represented here; the source holds about 8,800 in all. About 0.5% of all pairs of compound and target were hits.

How the values were obtained:
Experiment in all cases: log2 fold change, soluble protein after heating vs DMSO (PISA); higher = thermal stabilisation; K562 lysate, 10 uM; active = over 0.2 and 3.5 SD of the protein, either way, in both replicates (recomputed)
vemurafenib = compound: CCCS(=O)(=O)Nc1ccc(F)c(C(=O)c2c[nH]c3ncc(-c4ccc(Cl)cc4)cc23)c1F [vemurafenib]
Method in brief: (§1)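 K562 pellets were dounce-homogenised in PBS pH 7.4 containing 1 mM MgCl2, and the crude extract, at 1 mg/mL protein, was exposed to 10 μM compound for 30 min. Aliquots were heated for 3 min across 48°C-58°C, pooled, brought to 0.5% NP-40 at 4°C and spun at 21,000xg for 90 min, with the supernatant taken as soluble protein. TMTpro 16plex LC-MS/MS with equalised channel sums quantified that protein. Values are log-two fold changes in thermal stability relative to solvent controls, taken from duplicates.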

[1] = compound: CCCS(=O)(=O)Nc1ccc(F)c(C(=O)c2c[nH]c3ncc(Cl)cc23)c1F
Method in brief: as §1

barasertib = compound: CCN(CCCOc1ccc2c(Nc3cc(CC(=O)Nc4cccc(F)c4)[nH]n3)ncnc2c1)CCOP(=O)(O)O [barasertib]
Method in brief: as §1

[2] = compound: CC[C@@H]1C(=O)N(C)c2cnc(Nc3ccc(C(=O)NC4CCN(C)CC4)cc3OC)nc2N1C1CCCC1
Method in brief: as §1

volasertib = compound: CC[C@@H]1C(=O)N(C)c2cnc(Nc3ccc(C(=O)N[C@H]4CC[C@H](N5CCN(CC6CC6)CC5)CC4)cc3OC)nc2N1C(C)C [volasertib]
Method in brief: as §1

[3] = compound: CCn1c(C(=O)N(C2CC2)C2CC2)cc2c3c(ncn3C)c(Nc3cc(C)n(C)n3)nc21
Method in brief: as §1

[4] = compound: CCn1cc(-c2ccnc3[nH]c(-c4cccc(CN(C)C)c4)cc23)c(-c2ccc(NC(=O)N(C)C)cc2)n1
Method in brief: as §1

[5] = compound: CN1CCC(CNc2ccc3ncc(-c4cccc(OC(F)(F)F)c4)n3n2)CC1
Method in brief: as §1

saracatinib = compound: CN1CCN(CCOc2cc(OC3CCOCC3)c3c(Nc4c(Cl)ccc5c4OCO5)ncnc3c2)CC1 [saracatinib]
Method in brief: as §1

sotrastaurin = compound: CN1CCN(c2nc(C3=C(c4c[nH]c5ccccc45)C(=O)NC3=O)c3ccccc3n2)CC1 [sotrastaurin]
Method in brief: as §1

Measured: log2 fold change

ATP5PF isoform 2 (UniProt P18859)
Sequence of UniProt P18859 (P18859 whole entry, looked up): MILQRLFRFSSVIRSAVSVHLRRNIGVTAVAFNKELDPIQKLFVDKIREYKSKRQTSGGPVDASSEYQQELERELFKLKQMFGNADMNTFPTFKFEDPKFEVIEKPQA
inactive: vemurafenib 0.083 | [1] -0.023 | barasertib 0.064 | [2] 0.076 | volasertib 0.133 | [3] 0.076 | [5] -0.205 | saracatinib -0.024 | sotrastaurin -0.067
active: [4] 0.663

BPHL (UniProt Q86WA6)
Sequence of UniProt Q86WA6 (Q86WA6 whole entry, looked up): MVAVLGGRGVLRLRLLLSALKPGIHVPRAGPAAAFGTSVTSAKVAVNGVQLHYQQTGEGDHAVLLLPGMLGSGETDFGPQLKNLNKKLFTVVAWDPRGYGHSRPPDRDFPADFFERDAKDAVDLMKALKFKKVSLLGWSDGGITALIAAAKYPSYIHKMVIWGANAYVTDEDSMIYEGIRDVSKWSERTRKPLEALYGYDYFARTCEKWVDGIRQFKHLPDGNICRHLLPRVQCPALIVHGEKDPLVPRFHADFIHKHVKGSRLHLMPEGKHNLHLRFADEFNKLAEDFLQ
inactive: vemurafenib -0.13 | [1] 0.013 | barasertib 0.058 | [2] 0.015 | volasertib 0 | [3] 0.069 | [4] 0.063 | [5] 0 | saracatinib -0.058 | sotrastaurin 0.084

ATRIP (UniProt Q8WXE1)
active: [2] -0.281
inactive: vemurafenib 0.174 | [1] 0.002 | barasertib -0.036 | volasertib -0.06 | [3] -0.013 | [4] 0.031 | [5] -0.001 | saracatinib 0.048 | sotrastaurin 0.002

CARS isoform 3 (UniProt P49589)
inactive: vemurafenib 0.011 | [1] 0.004 | barasertib -0.032 | [2] -0.01 | volasertib -0.052 | [3] 0.02 | [4] 0.004 | [5] -0.029 | saracatinib 0.005 | sotrastaurin 0.041

CCNA2 (UniProt P20248)
inactive: vemurafenib -0.033 | [1] -0.004 | barasertib -0.056 | [2] 0.022 | volasertib -0.018 | [3] -0.03 | [4] -0.183 | [5] 0.169 | saracatinib 0.001 | sotrastaurin 0

CES2 isoform 4 (UniProt O00748)
inactive: vemurafenib 0.03 | [1] -0.024 | barasertib -0.052 | [2] -0.012 | volasertib 0.004 | [3] -0.046 | [4] 0.002 | [5] 0.034 | saracatinib -0.001 | sotrastaurin -0.017

CASP9 (UniProt P55211)
inactive: vemurafenib -0.017 | [1] 0.001 | barasertib -0.002 | [2] 0.025 | volasertib 0.029 | [3] -0.061 | [4] -0.013 | [5] 0.005 | saracatinib 0.003 | sotrastaurin 0.045

BTAF1 (UniProt O14981)
inactive: vemurafenib 0.029 | [1] 0.026 | barasertib 0.029 | [2] -0.029 | volasertib -0.058 | [3] 0.045 | [4] -0.138 | [5] 0.051 | saracatinib 0.008 | sotrastaurin 0.006

C18orf25 isoform 2 (UniProt Q96B23)
inactive: vemurafenib -0.01 | [1] 0.027 | barasertib -0.034 | [2] 0.067 | volasertib -0.021 | [3] -0.047 | [4] -0.234 | [5] 0.037 | saracatinib -0.037

CCPG1 isoform 5 (UniProt Q9ULG6)
inactive: vemurafenib 0.082 | [1] -0.038 | barasertib 0.034 | [2] 0.066 | volasertib 0 | [3] 0.071 | [4] -0.081 | [5] 0.04 | saracatinib 0.049 | sotrastaurin 0.051

CCNB1 (UniProt P14635)
inactive: vemurafenib 0.032 | [1] -0.021 | barasertib 0.019 | [2] 0.03 | volasertib -0.043 | [3] -0.031 | [4] -0.023 | [5] -0.012 | saracatinib 0.002 | sotrastaurin -0.038

CEP120 (UniProt Q8N960)
Sequence of UniProt Q8N960 (Q8N960 whole entry, looked up): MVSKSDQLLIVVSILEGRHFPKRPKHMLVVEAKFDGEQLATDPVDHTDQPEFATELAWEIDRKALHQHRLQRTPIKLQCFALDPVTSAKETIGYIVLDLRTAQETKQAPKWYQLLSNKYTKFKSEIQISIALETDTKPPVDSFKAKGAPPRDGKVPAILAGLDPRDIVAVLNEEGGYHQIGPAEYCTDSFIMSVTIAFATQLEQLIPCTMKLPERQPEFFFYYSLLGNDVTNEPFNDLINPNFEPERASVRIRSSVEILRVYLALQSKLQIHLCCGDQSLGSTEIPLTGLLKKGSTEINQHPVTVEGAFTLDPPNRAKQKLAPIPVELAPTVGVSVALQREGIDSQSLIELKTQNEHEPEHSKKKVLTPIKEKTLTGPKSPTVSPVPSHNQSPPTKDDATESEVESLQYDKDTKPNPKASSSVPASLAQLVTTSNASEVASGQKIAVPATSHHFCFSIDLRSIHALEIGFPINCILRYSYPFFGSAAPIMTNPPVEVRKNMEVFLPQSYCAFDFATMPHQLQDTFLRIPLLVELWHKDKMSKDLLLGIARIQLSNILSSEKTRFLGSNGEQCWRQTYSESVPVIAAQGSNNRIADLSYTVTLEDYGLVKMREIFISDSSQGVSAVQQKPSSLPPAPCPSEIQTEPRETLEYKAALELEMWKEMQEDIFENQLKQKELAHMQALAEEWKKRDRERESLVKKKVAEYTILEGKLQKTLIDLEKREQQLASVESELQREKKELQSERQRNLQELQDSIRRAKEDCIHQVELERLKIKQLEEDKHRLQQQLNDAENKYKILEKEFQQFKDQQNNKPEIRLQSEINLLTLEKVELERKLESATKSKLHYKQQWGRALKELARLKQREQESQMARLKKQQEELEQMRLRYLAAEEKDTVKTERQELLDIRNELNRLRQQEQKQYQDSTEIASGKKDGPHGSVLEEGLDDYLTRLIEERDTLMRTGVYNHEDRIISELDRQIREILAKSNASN
inactive: vemurafenib 0.052 | [1] -0.098 | barasertib 0.033 | [2] -0.411 | volasertib 0.029 | [3] -0.134 | [4] -0.233 | [5] 0.119 | saracatinib 0.008 | sotrastaurin 0.034

CDK9 isoform 2 (UniProt P50750)
Sequence of UniProt P50750 (P50750 whole entry, looked up): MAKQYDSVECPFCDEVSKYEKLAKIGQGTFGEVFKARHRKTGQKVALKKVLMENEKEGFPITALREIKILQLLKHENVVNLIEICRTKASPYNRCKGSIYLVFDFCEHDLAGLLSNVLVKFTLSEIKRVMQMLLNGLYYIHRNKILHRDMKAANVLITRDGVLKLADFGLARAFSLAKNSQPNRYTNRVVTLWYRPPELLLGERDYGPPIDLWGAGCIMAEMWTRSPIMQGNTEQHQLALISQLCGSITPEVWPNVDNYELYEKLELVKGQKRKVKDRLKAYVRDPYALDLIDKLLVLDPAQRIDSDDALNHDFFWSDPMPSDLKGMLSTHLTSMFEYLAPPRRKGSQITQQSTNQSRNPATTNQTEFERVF
inactive: vemurafenib -0.117 | [1] -0.064 | barasertib -0.025 | [2] 0.009 | volasertib 0.002 | [3] 0.175 | [4] -0.203 | [5] 0.079 | saracatinib 0.005
active: sotrastaurin 0.34

CDC42BPA isoform 6 (UniProt Q5VT25)
inactive: vemurafenib 0.01 | [1] 0.036 | barasertib -0.006 | [2] -0.111 | volasertib -0.043 | [3] 0.021 | [4] 0.062 | [5] -0.118 | saracatinib -0.021 | sotrastaurin -0.023

C15orf41 (UniProt Q9Y2V0)
Sequence of UniProt Q9Y2V0 (Q9Y2V0 whole entry, looked up): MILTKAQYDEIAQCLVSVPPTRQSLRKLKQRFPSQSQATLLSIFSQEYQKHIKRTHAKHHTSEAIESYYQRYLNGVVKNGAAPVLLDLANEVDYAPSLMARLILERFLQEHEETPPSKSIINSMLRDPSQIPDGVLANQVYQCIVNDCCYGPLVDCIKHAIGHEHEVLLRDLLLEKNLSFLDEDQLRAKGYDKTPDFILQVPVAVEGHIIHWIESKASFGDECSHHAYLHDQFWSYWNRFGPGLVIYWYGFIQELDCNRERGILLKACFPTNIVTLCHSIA
inactive: vemurafenib 0.151 | [1] 0.005 | barasertib 0.095 | [2] -0.089 | volasertib 0.041 | [3] -0.049 | [4] -0.143 | [5] 0.037 | saracatinib -0.018 | sotrastaurin -0.016

ATE1 isoform 2 (UniProt O95260)
inactive: vemurafenib 0.118 | [1] -0.006 | barasertib 0.069 | [2] 0.019 | volasertib -0.013 | [3] 0.014 | [4] 0.032 | [5] 0.126 | saracatinib 0.006 | sotrastaurin -0.016

ATXN2 (UniProt Q99700)
inactive: vemurafenib 0.007 | [1] -0.004 | barasertib 0.012 | [2] 0.057 | volasertib 0.001 | [3] 0.022 | [4] 0.005 | [5] -0.03 | saracatinib -0.014 | sotrastaurin 0.052

CCNY (UniProt Q8ND76)
inactive: vemurafenib -0.011 | [1] 0 | barasertib -0.016 | [2] -0.148 | volasertib 0.036 | [3] -0.103 | [4] 0.032 | [5] 0.037 | saracatinib 0.063 | sotrastaurin 0.025

CHD4 isoform 2 (UniProt Q14839)
inactive: vemurafenib 0 | [1] 0.002 | barasertib 0.028 | [2] -0.003 | volasertib -0.002 | [3] 0.022 | [4] -0.054 | [5] -0.017 | saracatinib 0.002 | sotrastaurin 0.02

CCNYL1 (UniProt Q8N7R7)
inactive: vemurafenib -0.072 | [1] 0.003 | barasertib -0.046 | [2] 0.031 | volasertib -0.046 | [3] 0.012 | [4] -0.188 | [5] 0.269 | saracatinib 0.051 | sotrastaurin 0.034

C19orf54 (UniProt Q5BKX5)
inactive: vemurafenib 0.08 | [1] -0.028 | barasertib 0.002 | [2] -0.043 | volasertib -0.058 | [3] -0.06 | [4] 0.013 | [5] 0.003 | saracatinib -0.027 | sotrastaurin -0.027

CHD3 isoform 3 (UniProt Q12873)
inactive: vemurafenib -0.033 | [1] 0.009 | barasertib 0.035 | [2] -0.02 | volasertib -0.018 | [3] -0.039 | [4] -0.066 | [5] -0.027 | saracatinib 0.001 | sotrastaurin 0.004

CDAN1 (UniProt Q8IWY9)
Sequence of UniProt Q8IWY9 (Q8IWY9 whole entry, looked up): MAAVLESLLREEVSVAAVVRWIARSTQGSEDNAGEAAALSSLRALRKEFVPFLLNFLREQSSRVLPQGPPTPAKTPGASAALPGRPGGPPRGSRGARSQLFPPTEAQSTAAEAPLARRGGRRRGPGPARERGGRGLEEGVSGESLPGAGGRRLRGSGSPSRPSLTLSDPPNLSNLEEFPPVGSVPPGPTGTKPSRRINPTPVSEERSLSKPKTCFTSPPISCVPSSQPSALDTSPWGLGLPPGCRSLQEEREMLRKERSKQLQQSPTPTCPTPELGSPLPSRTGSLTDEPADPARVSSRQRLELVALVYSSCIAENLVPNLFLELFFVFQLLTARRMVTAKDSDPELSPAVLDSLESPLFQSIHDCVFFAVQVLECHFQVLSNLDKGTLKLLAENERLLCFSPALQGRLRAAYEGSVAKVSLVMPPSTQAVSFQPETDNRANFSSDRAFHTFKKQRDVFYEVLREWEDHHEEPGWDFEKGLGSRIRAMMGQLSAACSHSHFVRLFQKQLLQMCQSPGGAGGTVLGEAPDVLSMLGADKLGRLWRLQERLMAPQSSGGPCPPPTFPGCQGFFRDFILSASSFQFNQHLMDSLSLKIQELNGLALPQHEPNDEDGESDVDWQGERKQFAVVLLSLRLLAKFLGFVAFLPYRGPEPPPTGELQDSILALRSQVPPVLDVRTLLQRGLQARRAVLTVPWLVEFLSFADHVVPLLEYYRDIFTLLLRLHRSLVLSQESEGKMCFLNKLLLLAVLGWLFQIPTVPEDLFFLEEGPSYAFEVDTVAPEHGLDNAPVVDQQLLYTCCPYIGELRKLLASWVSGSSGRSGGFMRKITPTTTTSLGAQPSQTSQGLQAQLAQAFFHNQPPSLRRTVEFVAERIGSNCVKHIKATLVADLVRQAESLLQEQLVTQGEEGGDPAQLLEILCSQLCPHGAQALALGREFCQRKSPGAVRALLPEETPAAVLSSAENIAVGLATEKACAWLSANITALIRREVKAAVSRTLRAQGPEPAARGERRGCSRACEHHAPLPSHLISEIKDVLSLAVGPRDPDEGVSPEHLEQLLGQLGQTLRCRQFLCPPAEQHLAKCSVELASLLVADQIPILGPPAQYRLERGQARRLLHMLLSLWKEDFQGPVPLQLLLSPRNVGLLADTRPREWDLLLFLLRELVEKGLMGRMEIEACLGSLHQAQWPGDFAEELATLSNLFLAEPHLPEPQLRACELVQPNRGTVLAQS
inactive: vemurafenib -0.047 | [1] 0.004 | barasertib 0.014 | [2] -0.093 | volasertib -0.034 | [3] 0.031 | [4] -0.03 | [5] -0.012 | saracatinib 0.002 | sotrastaurin -0.005

ATP2B4 (UniProt P23634)
Sequence of UniProt P23634 (P23634 whole entry, looked up): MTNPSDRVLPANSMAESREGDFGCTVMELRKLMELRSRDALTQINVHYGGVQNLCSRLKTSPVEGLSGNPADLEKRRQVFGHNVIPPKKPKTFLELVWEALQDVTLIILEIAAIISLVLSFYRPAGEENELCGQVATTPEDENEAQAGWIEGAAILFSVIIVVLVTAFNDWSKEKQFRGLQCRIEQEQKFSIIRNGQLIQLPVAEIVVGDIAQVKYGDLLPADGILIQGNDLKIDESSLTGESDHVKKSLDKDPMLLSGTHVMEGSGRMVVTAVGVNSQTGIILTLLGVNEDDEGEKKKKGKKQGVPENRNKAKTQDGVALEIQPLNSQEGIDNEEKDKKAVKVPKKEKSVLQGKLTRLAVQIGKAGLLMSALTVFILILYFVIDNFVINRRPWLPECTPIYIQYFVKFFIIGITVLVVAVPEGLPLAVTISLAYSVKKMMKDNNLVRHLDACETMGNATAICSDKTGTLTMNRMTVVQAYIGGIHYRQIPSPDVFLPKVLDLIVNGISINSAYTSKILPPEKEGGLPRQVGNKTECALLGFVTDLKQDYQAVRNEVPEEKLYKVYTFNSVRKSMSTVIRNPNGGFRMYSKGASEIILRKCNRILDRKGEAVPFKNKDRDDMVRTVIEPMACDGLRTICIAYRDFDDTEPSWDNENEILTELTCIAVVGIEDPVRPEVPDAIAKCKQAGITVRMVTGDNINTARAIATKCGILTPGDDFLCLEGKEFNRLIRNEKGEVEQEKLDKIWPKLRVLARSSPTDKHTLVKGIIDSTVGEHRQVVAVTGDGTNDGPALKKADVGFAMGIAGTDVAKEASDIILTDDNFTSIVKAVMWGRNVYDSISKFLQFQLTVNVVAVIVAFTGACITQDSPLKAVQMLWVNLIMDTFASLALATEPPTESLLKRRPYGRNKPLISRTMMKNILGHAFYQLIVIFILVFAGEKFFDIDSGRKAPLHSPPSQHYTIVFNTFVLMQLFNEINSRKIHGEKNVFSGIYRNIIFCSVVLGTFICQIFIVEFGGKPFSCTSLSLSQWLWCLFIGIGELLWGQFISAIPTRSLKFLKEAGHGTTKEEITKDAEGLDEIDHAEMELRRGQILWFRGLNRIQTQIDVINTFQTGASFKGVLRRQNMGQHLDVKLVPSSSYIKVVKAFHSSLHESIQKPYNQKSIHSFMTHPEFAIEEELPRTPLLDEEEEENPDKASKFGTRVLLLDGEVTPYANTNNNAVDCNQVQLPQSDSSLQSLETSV
inactive: vemurafenib 0.002 | [1] -0.002 | barasertib 0.026 | [2] -0.027 | volasertib -0.004 | [3] -0.019 | [4] -0.185 | [5] 0.145 | saracatinib 0.024 | sotrastaurin 0.009

ATP13A1 (UniProt Q9HD20)
active: [5] -0.343
inactive: vemurafenib -0.006 | [1] 0.013 | barasertib -0.006 | [2] 0.023 | volasertib -0.036 | [3] 0.067 | [4] 0.004 | saracatinib 0.012 | sotrastaurin -0.012

CDK5RAP3 isoform 4 (UniProt Q96JB5)
active: [4] -0.313
inactive: vemurafenib 0.023 | [1] 0.013 | barasertib 0.022 | [2] -0.008 | volasertib -0.051 | [3] 0.029 | [5] 0.216 | saracatinib -0.002 | sotrastaurin -0.021

CAMKK1 isoform 2 (UniProt Q8N5S9)
inactive: vemurafenib -0.041 | [1] -0.062 | barasertib 0.11 | [2] 0.103 | volasertib 0.136 | [3] 0.115 | [4] -0.204 | [5] 0.041 | saracatinib -0.063 | sotrastaurin -0.013

CARD9 (UniProt Q9H257)
Sequence of UniProt Q9H257 (Q9H257 whole entry, looked up): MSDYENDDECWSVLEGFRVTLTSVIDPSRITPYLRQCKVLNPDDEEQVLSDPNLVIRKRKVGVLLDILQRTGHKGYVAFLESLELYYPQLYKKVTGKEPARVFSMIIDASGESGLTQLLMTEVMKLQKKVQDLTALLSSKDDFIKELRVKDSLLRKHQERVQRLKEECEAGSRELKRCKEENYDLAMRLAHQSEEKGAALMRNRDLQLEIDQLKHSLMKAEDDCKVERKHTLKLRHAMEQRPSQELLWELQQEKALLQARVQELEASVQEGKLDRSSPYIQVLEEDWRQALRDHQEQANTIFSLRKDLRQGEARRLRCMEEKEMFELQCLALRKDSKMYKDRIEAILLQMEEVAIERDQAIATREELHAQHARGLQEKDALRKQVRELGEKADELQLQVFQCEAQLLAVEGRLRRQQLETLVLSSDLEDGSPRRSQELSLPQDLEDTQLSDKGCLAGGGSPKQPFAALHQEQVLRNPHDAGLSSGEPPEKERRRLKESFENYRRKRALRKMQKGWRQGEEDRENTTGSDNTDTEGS
inactive: vemurafenib 0.03 | [1] 0.026 | barasertib 0.008 | [2] 0.068 | volasertib -0.001 | [3] 0.011 | [4] -0.036 | [5] 0.013 | saracatinib 0.014 | sotrastaurin -0.01

CDK13 (UniProt Q14004)
inactive: vemurafenib -0.124 | [1] -0.031 | barasertib -0.061 | [2] 0.002 | volasertib -0.123 | [3] 0.106 | [4] -0.09 | [5] 0.04 | saracatinib 0.074 | sotrastaurin -0.036
